Test [1] is described as follows: NCI Yeast Anticancer Drug Screen. Data for the rad50 strain (AID 155).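 Note: 0% = growth of vehicle-only cultures of the same strain.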 The settings on record: S. cerevisiae rad50 strain growth inhibition; at 50.0 µM; active compounds read high. The method in brief: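 Readout: growth inhibition relative to vehicle-treated cultures. Compound exposure was carried out in a genetically defined yeast strain deficient in DNA damage repair.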

A short description of test [2]: NCI Yeast Anticancer Drug Screen. Data for the mec2-1 strain (AID 157). Conditions: S. cerevisiae mec2-1 strain, at 50.0 µM, active compounds read high. An outline of the steps:
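Yeast mec2-1 mutant treated with compound. Readout: growth inhibition vs vehicle controls.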

The nature of test [3]: NCI Yeast Anticancer Drug Screen. Data for the sgs1 mgt1 strain (AID 161).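 Note: 0% = growth of cultures given vehicle only.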 The settings on record: S. cerevisiae sgs1 mgt1 strain, at 50.0 µM, active compounds read high. An outline of the steps: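 Inhibition of yeast growth, normalised to vehicle-treated controls, is reported for a strain bearing genetic alterations in DNA damage repair.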
Test [4] can be described thus: NCI Yeast Anticancer Drug Screen. Data for the cln2 rad14 strain (AID 165).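 Note: 0% = growth equal to vehicle treated cultures.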 Conditions: S. cerevisiae cln2 rad14 strain, at 50.0 µM, active compounds read high. An outline of the steps:
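cln2 rad14 yeast strain; compound exposure; growth inhibition read vs vehicle controls.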

The nature of test [5]: NCI Yeast Anticancer Drug Screen. Data for the bub3 strain (AID 167). Conditions: S. cerevisiae bub3 mutant strain, at 50.0 µM, active compounds read high. An outline of the steps: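 Readout: yeast growth inhibition, expressed relative to vehicle-only wells. The test organism is a mutant strain from a panel with lesions in DNA repair or checkpoint genes.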
A short description of test [6]: NCI Yeast Anticancer Drug Screen. Data for the mlh1 rad18 strain (AID 175). The settings on record: S. cerevisiae mlh1 rad18 strain growth inhibition; at 50.0 µM; active compounds read high. The method in brief:
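Yeast w/ defined DNA-repair lesions; compound exposure; growth vs vehicle controls → % inhibition.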

The panel holds about 79,000 compounds, 15% with a hit somewhere; the sample as a whole holds those more often. Unmarked numbers belong to inactive results. The source made the active and inactive calls. Cut-off read from the data, not from the text of the source: active = growth inhibition above about 70%; inactive = the rest.

Consider `COC(=O)c1cccc2c1cc(Br)c1ccccc12`, for which the growth inhibition in test [1] is 1.75%; in test [2], 11.6%; in test [3] it was 14.2%; in test [4], -30.4%; in test [5] it was 1.35%; in test [6] it was 16.3%.
Take `O=S(=O)(Cc1c[nH]c2ccccc12)c1ccccc1`: the growth inhibition was 34.1% in test [1]; -3.2% in test [2]; 31.1% in test [3]; 11.3% in test [4]; 20.5% in test [5]; 37.6% in test [6].
For the compound `COC(=O)c1cccn1C(=O)c1ccc(C)c(OCc2ccccc2)c1[N+](=O)[O-]`, the growth inhibition in test [1] was 1.6%; in test [2], -15.8%; in test [3] it was 4.95%; in test [4] it was -8.3%; in test [5] it was 18.5%; in test [6], 8.05%.
On to `CC(C(=O)c1ccccc1)C(O)(C(F)(F)F)C(F)(F)F` (stereo not drawn), for which the growth inhibition in test [1] is -5.15%; in test [2], 2.6%; in test [3], 4.25%; in test [4] it was -24.4%; in test [5], -0.85%; in test [6], -9.05%.
As for `CC1=C(C(=O)NCc2ccccc2)C(/C=C/c2ccccc2)C(C(=O)NCc2ccccc2)=C(C)N1`, the growth inhibition in test [1] is 46%; in test [2], 16.1%; in test [3] it was 23.7%; in test [4] it was -22.1%; in test [5], 4.55%; in test [6], 34.3%.
Take `Cc1nc(N)[nH]c(=O)c1CCCNC(=O)c1cccc([N+](=O)[O-])c1`: the growth inhibition in test [1] was -1.55%; in test [2], 2.65%; in test [3] it was 11.4%; in test [4] it was -4.7%; in test [5], 30.5%; in test [6], 18.6%.
In the case of `Cc1cc(=O)n(-c2c(C)cccc2Cl)c(/C=C(\O)c2ccncc2)n1`, the growth inhibition in test [1] is 4.25%; in test [2], -2.65%; in test [3], 3.8%; in test [4], 8.3%; in test [5], 4.15%; in test [6] it was 2.85%.
Consider `O=C(O)CNC(CO)(CO)CO`, for which the growth inhibition in test [1] is -55%; in test [2], -60.8%; in test [3], -36%; in test [4] it was -19.8%; in test [5] it was -10.8%; in test [6], -43%.
Consider `C/C(=N\NC(=S)N1CCC(c2ccccc2)CC1)c1ccccn1`, for which the growth inhibition in test [1] is -24.3%; in test [2], 3.95%; in test [3], 0.25%; in test [4], -22.4%; in test [5] it was 4.65%; in test [6] it was 13.8%.
Consider `C/C=C/C(=O)NN`, for which the growth inhibition in test [1] was 13.3%; in test [2], 7.85%; in test [3] it was -4.65%; in test [4] it was -21.2%; in test [5], -2.9%; in test [6], 25.8%.
For `CC(=O)NCCc1[nH]cnc1N=Nc1ccc(Br)cc1`, the growth inhibition in test [1] was 0.95%; in test [2], 39.4%; in test [3] it was 14.7%; in test [4] it was -6.15%; in test [5], 52.1%; in test [6], 27.3%.
On to `CN1CC2=C(C1)C(N(C(=O)c1ccc(-c3ccccc3)cc1)C(=O)c1ccc(-c3ccccc3)cc1)=NCN2`, for which the growth inhibition in test [1] is 11.4%; in test [2] it was 3.25%; in test [3] it was 16.1%; in test [4] it was 10.6%; in test [5], 0.6%; in test [6] it was 21.6%.
Consider `Cn1c(=O)c2c(nc(CN3CCOCC3)n2C)n(C)c1=O`, for which the growth inhibition in test [1] is -1.35%; in test [2] it was -11.2%; in test [3], 3.55%; in test [4], -25.4%; in test [5], 3.6%; in test [6], 7.2%.
With `CCCOc1nc(N)c2cnn(C3CCCCO3)c2n1` (stereo not drawn), the growth inhibition in test [1] was -14.9%; in test [2] it was -25.5%; in test [3], 8.05%; in test [4], 16.1%; in test [5], 14.2%; in test [6] it was -9.25%.
For `CC1=COC(=O)c2ccccc2N1`, the growth inhibition in test [1] was 15.3%; in test [2], 1.65%; in test [3], -7.1%; in test [4], 14.6%; in test [5], 6.05%; in test [6], 6%.
Regarding `CCc1c(Cl)nc(N)nc1Nc1ccc(C)cc1`, the growth inhibition in test [1] is -20.7%; in test [2], -4.8%; in test [3], -11.2%; in test [4], -25%; in test [5] it was 12%; in test [6] it was -6.55%.
As for `O=S(=O)(N/N=C/c1ccncc1)c1ccccc1`, the growth inhibition in test [1] was 39.4%; in test [2] it was 16.9%; in test [3], 60.5%; in test [4], 41.1%; in test [5] it was 34.5%; in test [6] it was 50.5%.
With `CCOC(=O)NC(=S)Nc1ccn(C)c1`, the growth inhibition is 10.4% in test [1]; 36.8% in test [2]; 4.6% in test [3]; 39.9% in test [4]; 1.65% in test [5]; 46.6% in test [6].
As to `c1ccn2cncc2c1`, the growth inhibition is 17% in test [1]; 17% in test [2]; 13.1% in test [3]; 23.1% in test [4]; 20.7% in test [5]; 15.1% in test [6].
For the compound `O=C(O)/C=C/C(=O)Nc1ccc(C(=O)O)cc1`, the growth inhibition in test [1] is 22.9%; in test [2], -27.3%; in test [3], 10.2%; in test [4], 7.6%; in test [5], -20.9%; in test [6] it was -3.7%.
Regarding `O=C(O)c1ccccc1-c1ccccc1C(=O)O`, the growth inhibition in test [1] was -3.95%; in test [2], -9.6%; in test [3], -10.9%; in test [4], -41.2%; in test [5], -1.8%; in test [6] it was 9%.
As to `O=C(O)C(Cl)C(Cl)c1ccc(Cl)cc1` (stereo not drawn), the growth inhibition is -2.6% in test [1]; 7.15% in test [2]; 6.15% in test [3]; -57.3% in test [4]; 11.9% in test [5]; 6.6% in test [6].
For the compound `CC1=C(c2cc(C(=O)Nc3cc(C)ccc3C)nc(N)n2)Sc2ccccc2N1`, the growth inhibition in test [1] was 5.25%; in test [2], -10.8%; in test [3] it was -25.8%; in test [4], -18.1%; in test [5], -13.1%; in test [6], -10.8%.
In the case of `O=C(CCCCCCCCC(=O)NO)NO`, the growth inhibition in test [1] was -10.8%; in test [2], 0.45%; in test [3] it was -2.9%; in test [4], 4%; in test [5] it was -2.95%; in test [6] it was -2.5%.
As to `N#CCCc1ccc[nH]1`, the growth inhibition was -15.8% in test [1]; -8.45% in test [2]; -7.95% in test [3]; 10.6% in test [4]; 5.6% in test [5]; -5.85% in test [6].
Regarding `CC1(C)O[C@@H]2C[C@H]3[C@@H]4C[C@H](F)C5=CC(=O)C=C[C@]5(C)[C@@]4(F)[C@@H](O)C[C@]3(C)[C@]2(C(=O)CO)O1`, the growth inhibition in test [1] was -1.8%; in test [2] it was -25.6%; in test [3] it was 0.25%; in test [4] it was -4.75%; in test [5], -57.8%; in test [6], -8.35%.
As to `N#CC(c1cnc2ccccc2n1)c1cccc2ccccc12` (stereo not drawn), the growth inhibition was -0.3% in test [1]; 5.9% in test [2]; 1% in test [3]; -5.75% in test [4]; -5.3% in test [5]; 13% in test [6].
For the compound `Cc1nc(Nc2ccccc2C)c2ccsc2n1`, the growth inhibition is 41.3% in test [1]; 49.5% in test [2]; 43.2% in test [3]; 75% (active) in test [4]; 51.2% in test [5]; 48% in test [6].
As for `COc1ccc(OC)c(/C=C/c2ccc(NC(=O)Nc3ccccc3Cl)cc2)c1`, the growth inhibition in test [1] is 10.8%; in test [2] it was 2.3%; in test [3], -7.9%; in test [4] it was -39.1%; in test [5], 1.2%; in test [6] it was 13.8%.
With `Cn1c(N)c(C(=O)/C=C/c2ccccc2)c(=O)n(C)c1=O`, the growth inhibition in test [1] was 11.4%; in test [2], -17.5%; in test [3], 17.9%; in test [4], 17.1%; in test [5], -3.85%; in test [6], 5.8%.
As to `Cc1ccc(C(=O)NO)cc1`, the growth inhibition in test [1] is 28.8%; in test [2], -5.6%; in test [3] it was 7.65%; in test [4] it was -4.65%; in test [5], 13.8%; in test [6] it was 17.5%.
Consider `O=[N+]([O-])c1ccc(N=P(c2ccccc2)(c2ccccc2)c2ccccc2)n2nnnc12`, for which the growth inhibition in test [1] is 1.25%; in test [2] it was -27.8%; in test [3] it was -4.65%; in test [4], -10.2%; in test [5], -15.2%; in test [6] it was -6.85%.
Take `O=C(O)C1CCc2ccccc2C1` (stereo not drawn): the growth inhibition is 15.4% in test [1]; 4.05% in test [2]; 9.85% in test [3]; -0.45% in test [4]; -2.4% in test [5]; 2.95% in test [6].
`CCOC(=O)N1CCNCCN(C(=O)OCC)CCNCC1`: the growth inhibition was -3.95% in test [1]; 2.3% in test [2]; -4.3% in test [3]; 0.7% in test [4]; -4.5% in test [5]; 24.1% in test [6].
Regarding `N#CC(C#N)=C(O)/C(=C/c1ccccc1[N+](=O)[O-])NC(=O)c1ccccc1`, the growth inhibition in test [1] is 2.75%; in test [2], -5.6%; in test [3], -3.65%; in test [4], 23.9%; in test [5], 1.75%; in test [6] it was 40.4%.
On to `CCCCNc1ncnc2c1cnn2-c1ccccc1`, for which the growth inhibition was 7% in test [1]; -1% in test [2]; 3.2% in test [3]; -26.9% in test [4]; -4.75% in test [5]; 0% in test [6].
In the case of `OCC1OC(n2cnc3c(NCc4ccccc4)ncnc32)C(O)C1O` (stereo not drawn), the growth inhibition in test [1] is -14.3%; in test [2], -2.5%; in test [3], 3.2%; in test [4], -44.2%; in test [5] it was 11.6%; in test [6], 0.55%.
As for `O=C(CN1C(=O)NC(c2ccccc2)(c2ccccc2)C1=O)NCCN1CCOCC1`, the growth inhibition was -1.65% in test [1]; 3.9% in test [2]; -5.95% in test [3]; -1.6% in test [4]; -0.1% in test [5]; 26.1% in test [6].
